PubChem BioAssay (Tox21)
Records with an inconclusive call do not appear. Activity calls are given as the source filed them. Unless noted, calls come from the whole dose curve; as a rule, active = well fitted curve in the direction sought with a large enough effect in the repeat runs; inconclusive = weak or mixed curves; inactive = no such curve, though single readings can be large; an effect the other way counts as inactive or inconclusive.

Experiments:
[1] = qHTS assay for small molecule agonists of the p53 signaling pathway (AID 651631; calls by dose curve; note: nearly all actives have a fitted effect of over 15% in size; note: potency is the fitted concentration of half-maximal effect)
Outline: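 Beta-lactamase reporter activity under p53 response elements was quantified in HCT-116 cells by FRET fluorescence, following 16 h incubation with test compounds at 37 °C and 2 h substrate development at room temperature.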

[2] = qHTS assay for small molecules that induce genotoxicity in human embryonic kidney cells expressing luciferase-tagged ATAD5 (AID 651632); note: nearly all actives have a fitted effect of over 15% in size; note: potency is the fitted concentration of half-maximal effect
Outline: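 Luminescent reporter readout, HEK293T ATAD5-luc line: 16 hr drug exposure (37C, 5% CO2) followed by Amplite, 30 min RT.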

[3] = qHTS assay for small molecules that induce genotoxicity in human embryonic kidney cells expressing luciferase-tagged ATAD5 - cell viability (AID 651634; calls by dose curve; note: nearly all actives have a fitted effect of over 25% in size)
Outline: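 Viability read: CellTiter-Fluor fluorescence, 30 min at 37C. Cells: HEK293T, luciferase-tagged ATAD5. Exposure: 15.5 hr, 37C, 5% CO2, compound or DMSO vehicle.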

[4] = qHTS assay for small molecule disruptors of the mitochondrial membrane potential (AID 720635); note: potency is the fitted concentration of half-maximal effect
Outline: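 Mitochondrial membrane potential tracked with Mito-MPS dye, red aggregates (ex 540/em 590 nm) against green monomers (ex 490/em 535 nm). Compound treatment 1 hr at 37C, dye 30 min in HepG2.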

[5] = qHTS assay to test for compound auto fluorescence at 590 nm (red) in HepG2 cells (AID 720674)
Outline: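 Red autofluorescence (Ex/Em 540/590 nm, Rose Bengal sodium equivalents) was measured in HepG2 cells, 2,000 per well in MEM plus 10% FBS, plated overnight at 37 C. Readings were taken 1 hr after adding 23 nL compound or DMSO, at 37 C and 5% CO2.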

[6] = qHTS assay to test for compound auto fluorescence at 535 nm (green) in HepG2 cells (AID 720675)
[7] = qHTS assay to test for compound auto fluorescence at 460 nm (blue) in HEK293 cells (AID 720678)
Outline: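 HEK293 cells (2,000/well, medium with 10% dialyzed FBS) attached 4-5 hr, then exposed to compound overnight at 37C, 5% CO2. Blue fluorescence read at 405/460 nm, with triamterene as reference fluorophore.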

[8] = qHTS assay to test for compound auto fluorescence at 590 nm (red) in HEK293 cells (AID 720679)
Outline: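 HEK293 cells (2,000/well, 10% dialyzed FBS) attached 4-5 hr, then dosed with compound or DMSO and incubated overnight at 37C, 5% CO2. Red fluorescence read at 540/590 nm, Rose Bengal sodium as reference fluorophore.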

[9] = qHTS assay for small molecule agonists of the p53 signaling pathway - cell viability (AID 651633; calls by dose curve;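 note: p53RE-bla HCT reporter cells with a stable beta-lactamase p53 reporter; series mostly up to about 83 µM; nearly all actives have a fitted effect of over 30% in size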)
Outline: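 Viability counter-read: CellTiter-Glo luminescence (30 min, room temperature) in the same p53RE-bla plates. These plates had been exposed to compounds for 16 h at 37 C.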

[10] = qHTS assay for small molecule disruptors of the mitochondrial membrane potential - cell viability (AID 720634; calls by dose curve;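 note: human HepG2 liver cancer cells; series mostly up to about 83 µM; nearly all actives have a fitted effect of over 20% in size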)
Outline: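 HepG2, 1 hr compound, 37 C. ATP luminescence via CellTiter-Glo, 30 min RT, same well as m-MPI.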

Measured: Potency

CCC(=O)O[C@H]1CC[C@H]2[C@@H]3CCc4cc(O)ccc4[C@H]3CC[C@]12C
active: [1] 33.5 µM | [4] 11.9 µM
inactive: [2] | [3] | [5] | [6] | [7] | [8]

C[C@]12C=CC(=O)C=C1CC[C@@H]1[C@@H]2[C@@H](O)C[C@@]2(C)[C@H]1CC[C@]2(O)C(=O)COC(=O)CCC(=O)O
inactive: [1] | [9] | [3] | [10] | [4] | [5] | [6] | [7] | [8]

CCCCCCCCCCCCCC[n+]1ccc(C)cc1
inactive: [2] | [5] | [6] | [7] | [8]
active: [1] 23.7 µM | [4] 13.3 µM

O=C(O)c1cc2ccccc2c(Cc2c(O)c(C(=O)O)cc3ccccc23)c1O
inactive: [1] | [2] | [3] | [10] | [5] | [6] | [7] | [8]

CCCCC(=O)OCC(=O)[C@]1(O)Cc2c(O)c3c(c(O)c2[C@@H](O[C@H]2C[C@H](NC(=O)C(F)(F)F)[C@H](O)[C@H](C)O2)C1)C(=O)c1c(OC)cccc1C3=O
active: [1] 4.22 µM | [2] 3.35 µM | [4] 1.19 µM
inactive: [10] | [5] | [6] | [7] | [8]

CCC(C)C(C(=O)OCC[N+](C)(CC)CC)c1ccccc1 (configuration not stated)
inactive: [1] | [9] | [3] | [10] | [4] | [5] | [6] | [7] | [8]

CN1C(=O)CN2CCc3ccccc3C2c2cc(Cl)ccc21 (configuration not stated)
active: [1] 29.8 µM
inactive: [2] | [3] | [10] | [4] | [5] | [6] | [7] | [8]

O=C1C(=O)c2ncccc2-c2cccnc21
inactive: [2] | [3] | [10] | [5] | [6] | [8]
active: [1] 1.68 µM | [4] 26.6 µM

COCC1=C(C(=O)OC(C)OC(=O)OC(C)C)N2C(=O)[C@@H](NC(=O)/C(=N\OC)c3csc(N)n3)[C@H]2SC1 (some centres not stated)
inactive: [1] | [9] | [3] | [10] | [4] | [5] | [6] | [7] | [8]

COc1ccc(/C=C/C(=O)OCCC(C)C)cc1
inactive: [1] | [9] | [3] | [10] | [4] | [5] | [6] | [7] | [8]

CCCCCCCCCCCCCCCCCC(=O)[O][Al]
inactive: [1] | [2] | [3] | [10] | [5] | [6] | [7] | [8]

CCCCOC(=O)C(=O)Nc1cccc(-c2nn[nH]n2)c1
inactive: [1] | [9] | [3] | [10] | [4] | [5] | [6] | [7] | [8]

CC[N+](C)(C)Cc1ccccc1Br
inactive: [1] | [9] | [3] | [10] | [4] | [5] | [6] | [7] | [8]

CN[C@@H]1[C@@H](O)[C@@H](O[C@@H]2[C@@H](O)[C@H](O[C@H]3O[C@H](CN)[C@@H](O)[C@H](O)[C@H]3O)[C@@H](N)C[C@H]2NC(=O)C(O)CN)OC[C@]1(C)O (some centres not stated)
inactive: [1] | [9] | [3] | [10] | [4] | [5] | [6] | [7] | [8]

OCCO[C@@H]1[C@@H](O)[C@H](O)[C@@H](CO)O[C@@H]1O
inactive: [1] | [9] | [3] | [10] | [4] | [5] | [6] | [7] | [8]

CC(C)(C)CC(=O)OCC(=O)[C@@]12OC(C)(C)O[C@@H]1C[C@H]1[C@@H]3CCC4=CC(=O)C=C[C@]4(C)[C@@]3(F)[C@@H](O)C[C@@]12C
inactive: [1] | [9] | [3] | [10] | [5] | [6] | [7] | [8]
active: [4] 13.3 µM

Cc1ccccc1CNc1ncnc2c1ncn2[C@@H]1O[C@H](CO)[C@@H](O)[C@H]1O
inactive: [1] | [9] | [3] | [10] | [4] | [5] | [6] | [7] | [8]

Nc1nc2c(c(=O)[nH]1)N(C=O)C(CNc1ccc(C(=O)N[C@@H](CCC(=O)O)C(=O)O)cc1)CN2 (some centres not stated)
inactive: [1] | [2] | [3] | [10] | [5] | [6] | [7] | [8]

O=C(O)c1ccc(NC(=O)[C@H](Cc2ccc(O)cc2)NC(=O)c2ccccc2)cc1
inactive: [1] | [2] | [3] | [10] | [4] | [5] | [7] | [8]

COc1cc(S(C)=O)ccc1-c1nc2ncccc2[nH]1 (configuration not stated)
inactive: [1] | [9] | [3] | [10] | [4] | [5] | [6] | [7] | [8]

COc1cc([C@@H]2c3cc4c(cc3C(O[C@@H]3O[C@@H]5COC(c6cccs6)O[C@H]5[C@H](O)[C@H]3O)C3COC(=O)[C@@H]32)OCO4)cc(OC)c1O (some centres not stated)
inactive: [2] | [3] | [10] | [5] | [6] | [7] | [8]
active: [1] 0.376 µM

CCC(Cc1c(I)cc(I)c(O)c1I)C(=O)O (configuration not stated)
inactive: [1] | [2] | [3] | [10] | [5] | [6] | [7] | [8]

O=C1N=C2SCCN2C(=O)C1Cc1ccc(Cl)cc1 (configuration not stated)
inactive: [1] | [2] | [3] | [10] | [5] | [6] | [7] | [8]

NC(Cc1ccccc1)C(=O)O (configuration not stated)
inactive: [1] | [9] | [3] | [10] | [4] | [5] | [6] | [7] | [8]

CCCCCCCCCCCCOCCCN
inactive: [1] | [9] | [3] | [10] | [4] | [5] | [6] | [7] | [8]

CC1CCC(NC(=O)N(CCCl)N=O)CC1 (configuration not stated)
inactive: [1] | [9] | [3] | [10] | [4] | [5] | [6] | [7] | [8]

CC(C)CN(C[C@@H](O)[C@H](Cc1ccccc1)NC(=O)O[C@@H]1CCOC1)S(=O)(=O)c1ccc(N)cc1
inactive: [1] | [9] | [3] | [10] | [4] | [5] | [6] | [7] | [8]

O=C1CCC(=O)N1CO
inactive: [1] | [2] | [3] | [10] | [5] | [6] | [7] | [8]

CCCCCCCCCCCCCCCCCC(=O)OCCO
inactive: [1] | [9] | [3] | [10] | [4] | [5] | [6] | [7] | [8]

COc1ccc(CNCC(O)COc2ccc3[nH]c(=O)ccc3c2)cc1OC (configuration not stated)
inactive: [1] | [9] | [3] | [10] | [4] | [5] | [6] | [7] | [8]

O=C(O[C@H]1CN2CCC1CC2)N1CCc2ccccc2[C@@H]1c1ccccc1
inactive: [1] | [2] | [3] | [10] | [5] | [6] | [7] | [8]

O.O=C([O-])CC([S-])C(=O)[O-].[Au+].[Na+].[Na+] (configuration not stated)
inactive: [1] | [9] | [3] | [10] | [4] | [5] | [6] | [7] | [8]

NC[C@@H]1O[C@H](O[C@H]2[C@@H](O)[C@H](O[C@@H]3[C@@H](O)[C@H](N)C[C@H](N)[C@H]3O[C@H]3O[C@H](CN)[C@@H](O)[C@H](O)[C@H]3N)O[C@@H]2CO)[C@H](N)[C@@H](O)[C@@H]1O
inactive: [2] | [9] | [3] | [10] | [4] | [5] | [6] | [7] | [8]

c1ccc2cc(C3=NCCN3)ccc2c1
inactive: [2] | [9] | [3] | [10] | [4] | [5] | [6] | [7] | [8]

CC[C@H](C)[C@@H]1NC(=O)[C@H](Cc2ccc(O)cc2)NC(=O)[C@@H](N)CSSC[C@@H](C(=O)N2CCC[C@H]2C(=O)N[C@@H](CC(C)C)C(=O)NCC(N)=O)NC(=O)[C@H](CC(N)=O)NC(=O)[C@H](CCC(N)=O)NC1=O
inactive: [2] | [9] | [3] | [10] | [4] | [5] | [6] | [7] | [8]

Cc1ccc(/C(=C\CN2CCCC2)c2cccc(/C=C/C(=O)O)n2)cc1
inactive: [1] | [9] | [3] | [10] | [5] | [6] | [7] | [8]

CCCC(=O)Nc1c(I)cc(I)c(CC(CC)C(=O)O)c1I (configuration not stated)
inactive: [2] | [9] | [3] | [10] | [4] | [5] | [6] | [7] | [8]

O=[N+]([O-])O[C@@H]1CO[C@H]2[C@@H]1OC[C@@H]2O
inactive: [2] | [9] | [3] | [10] | [4] | [5] | [6] | [7] | [8]
